Measurements taken from PubChem BioAssay (Tox21).
Results filed as inconclusive are left out. Active and inactive are the calls of the source. Unless noted, the call rests on the fitted dose curve; in most records, active means well fitted curve in the direction sought with a large enough effect in the repeat runs; inconclusive means weak or mixed curves; inactive means no such curve, though single readings can be large; an effect the other way counts as inactive or inconclusive.

Legend:
[1] = molecular target: Thyrotropin receptor (Homo sapiens) (UniProt P16473); assay: qHTS assay to identify small molecule antagonists of the thyroid stimulating hormone receptor (TSHR) signaling pathway (AID 1259385; calls by dose curve; further: nearly all actives have a fitted effect of over 20% in size)
Procedure, shortened: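 Antagonist mode: compound-treated TSHR-expressing HEK293 cells were stimulated with 1.5 ng/mL TSH (final) in presence of Ro20-1724 for 30 min at RT. HTRF cAMP detection after 1 h; each compound tested at 15 concentrations, triplicate.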

[2] = qHTS assay to identify small molecule agonists of the estrogen receptor alpha (ER-alpha) signaling pathway in the presence of an antagonist - cell viability counter screen (AID 1259386); further: series mostly up to about 92 µM; nearly all actives have a fitted effect of over 30% in size
Procedure, shortened: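 Compounds tested at 15 concentrations for 22 h at 37C alongside 10.0nM (final) ICI-182,780 antagonist, in VM7Luc4E2 cells grown in phenol red-free, charcoal-stripped medium. Viability read by CellTiter-Fluor fluorescence after 1 h reagent incubation.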

[3] = molecular target: Progesterone receptor (Homo sapiens) (UniProt P06401); assay: qHTS assay to identify small molecule agonists of the progesterone receptor (PR) signaling pathway (AID 1346784; calls by dose curve; further: nearly all actives have a fitted effect of over 30% in size)
Procedure, shortened: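 Reporter assay, GripTite PR-UAS-bla HEK 293T cells: 16 hr exposure to DMSO-dissolved compounds at 37C, 5% CO2, in steroid-depleted (2% charcoal-stripped FBS) medium; beta-lactamase measured by FRET fluorescence.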

[4] = molecular target: Progesterone receptor (Homo sapiens) (UniProt P06401); assay: qHTS assay to identify small molecule antagonists of the progesterone receptor (PR) signaling pathway (AID 1346795; active means well fitted inhibition curve with a large enough effect in the signal ratio in the repeat runs, not every such curve was filed as active; the % refers to the signal ratio)
Procedure, shortened: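 Stimulus R5020 at 1 nM final; cells HEK293T PR-UAS-bla; medium with 2% charcoal-stripped FBS; compound exposure 16 hr at 37C, 5% CO2; detection by FRET beta-lactamase substrate, 2 hr, room temperature.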

[5] = qHTS assay to identify small molecule antagonists of the progesterone receptor (PR) signaling pathway - cell viability counter screen (AID 1346798); further: series mostly up to about 92 µM; nearly all actives have a fitted effect of over 50% in size
Procedure, shortened: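 In the same plates used for the beta-lactamase readout, cell viability of compound- and R5020-treated PR-UAS-bla HEK293T cells (16 hr, 37C) was assessed by CellTiter-Glo luminescence.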

[6] = qHTS assay to identify small molecule agonists of the progesterone receptor (PR) signaling pathway - cell viability counter screen (AID 1346799; calls by dose curve; further: nearly all actives have a fitted effect of over 45% in size)
Procedure, shortened: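 Multiplexed viability read: CellTiter-Glo luminescence, 30 min RT, following LiveBLAzer FRET measurement on PR-UAS-bla HEK293T cells exposed to compounds 16 hr.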

[7] = qHTS assay to identify small molecule antagonists of the TGF-beta/Smad signaling pathway - cell viability counter screen (AID 1346824); further: nearly all actives have a fitted effect of over 50% in size
Procedure, shortened: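 Cytotoxicity counter-screen run in the same wells as the beta-lactamase Smad reporter read: CellTiter-Glo luminescence after 30 min at room temperature. HEK 293T SBE-bla cells had 5 hr compound exposure at 37 C with TGF-beta1 (0.25 ng/mL stock).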

[8] = qHTS assay to identify small molecule agonists of the TGF-beta/Smad signaling pathway - cell viability counter screen (AID 1346829); further: top concentration of the series differs between compounds; nearly all actives have a fitted effect of over 45% in size
Procedure, shortened: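 Tox21 qHTS format: SBE-bla HEK 293T cells treated with DMSO-dissolved compounds for 5 hr; CellTiter-Glo luminescence after 30 min at room temperature.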

[9] = qHTS assay to identify small molecule agonists of the TGF-beta/Smad signaling pathway (AID 1346859; active means well fitted activation curve with a large enough effect in the signal ratio in the repeat runs, not every such curve was filed as active; the % refers to the signal ratio; further: series mostly up to about 77 µM)
Procedure, shortened: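 Screening used HEK 293T SBE-bla cells at 4,000/well. Test agents: 5 hr, 37 C. Detection: FRET substrate, 2 hr RT, then excitation 405 nm with emissions at 460 and 530 nm.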

[10] = molecular target: Thyrotropin-releasing hormone receptor (Homo sapiens) (UniProt P34981); assay: qHTS assay to identify small molecule antagonists of the thyrotropin-releasing hormone receptor (TRHR) signaling pathway (AID 1346877; active means well fitted inhibition curve with a large enough effect in the repeat runs, not every such curve was filed as active; further: series mostly up to about 51 µM)
Procedure, shortened: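 Antagonist mode: after a 5 min room-temperature compound exposure, cells were stimulated with 1 nM (final) TRH. Dye-loaded TRHR-HEK293 cells were used, and calcium-dependent fluorescence was followed for 3 min, with 15-point titrations run in triplicate.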

[11] = molecular target: Thyrotropin-releasing hormone receptor (Homo sapiens) (UniProt P34981); assay: qHTS assay to identify small molecule agonists of the thyrotropin-releasing hormone receptor (TRHR) signaling pathway (AID 1346891; calls by dose curve; further: series mostly up to about 58 µM)
Procedure, shortened: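 Readout was intracellular calcium fluorescence in TRHR-Hek293 cells. Cells were incubated 18 h, dye-loaded 2 h at 37 °C, and treated with compound in agonist mode.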

[12] = Human pregnane X receptor (PXR) small molecule agonists, qHTS cell viability counter screen (AID 1346977); further: nearly all actives have a fitted effect of over 50% in size
Procedure, shortened: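 In each well, the PXR reporter HepG2 line was checked for viability: CellTiter-Fluor reagent added 23hr post-dosing, fluorescence read after 1hr incubation at 37C.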

[13] = Caspase-3/7 induction in HepG2 cells by small molecules, qHTS assay (AID 1346978); further: nearly all actives have a fitted effect of over 15% in size
Procedure, shortened: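 Caspase-3/7 induction was measured by Caspase-Glo 3/7 luminescence (30 min, room temperature) after a 17 hr compound exposure of wild-type HepG2 cells seeded at 2,000 per well and pre-incubated 5 hr.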

[14] = Caspase-3/7 induction in CHO-K1 cells by small molecules, qHTS assay (AID 1346980); further: nearly all actives have a fitted effect of over 15% in size
Procedure, shortened: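 Luminescent Caspase-Glo 3/7 read (30min, room temperature) quantified apoptosis induction. Cells were wild-type CHO-K1, treated with compound for 17hr at 37 C and 5% CO2.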

[15] = Caspase-3/7 induction in HepG2 cells by small molecules, qHTS cell viability counter screen (AID 1346981); further: series mostly up to about 92 µM; nearly all actives have a fitted effect of over 30% in size
Procedure, shortened: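 CellTiter-Fluor fluorescence measured viability in the same wells used for Caspase-Glo 3/7. HepG2 (wild type) at 2,000 cells/well were pre-incubated 5 hr, dosed, and given reagent at 16 hr, with 1 hr further at 37C.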

[16] = molecular target: Nuclear receptor subfamily 1 group I member 2 (Rattus norvegicus) (UniProt Q9R1A7); assay: Rat pregnane X receptor (rPXR) activation by small molecules, qHTS assay (AID 1346983); conditions: rPXR luciferase reporter cells, One-Glo luminescence, 24 h; max activation: stronger effect = higher value; further: nearly all actives have a fitted effect of over 20% in size
Procedure, shortened: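 Luminescent readout (One-Glo luciferase, 30 min room temperature) followed 24 hr compound treatment at 37 C of rPXR cells plated 2,000 per well and preincubated 5hr; qHTS format with compounds delivered in DMSO.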

[17] = molecular target: Nuclear receptor subfamily 1 group I member 2 (Homo sapiens) (UniProt O75469); assay: Human pregnane X receptor (PXR) small molecule agonists, qHTS assay (AID 1346982); further: nearly all actives have a fitted effect of over 35% in size
Procedure, shortened: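 Agonist mode: luminescence from ONE-Glo after 24 h compound exposure at 37C in HepG2 cells carrying hPXR-responsive CYP3A4 luciferase, plated in charcoal-stripped serum medium 5 h beforehand.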

[18] = Caspase-3/7 induction in CHO-K1 cells by small molecules, qHTS cell viability counter screen (AID 1346979); further: nearly all actives have a fitted effect of over 35% in size
Procedure, shortened: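 Following a 5hr settling period, CHO-K1 cells at 1,500 per well received DMSO-dissolved compounds. Cell viability was quantified 16hr later by CellTiter-Fluor fluorescence, measured after 1hr with reagent at 37C.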

[19] = molecular target: Nuclear receptor subfamily 1 group I member 2 (Homo sapiens) (UniProt O75469); assay: CYP3A4 induction through human pregnane X receptor (PXR) by small molecules, qHTS assay (AID 1346984); further: nearly all actives have a fitted effect of over 40% in size
Procedure, shortened: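 Read-out is luminescence after One-Glo addition, following a 3 hr, 37C incubation with Luciferin-IPA CYP3A4 substrate (3uM final). Before that, compounds were on DPX-2 cells (HepG2 co-transfected with PXR element plus CYP3A4-promoter luciferase) for 24 hr at 37C.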

[20] = molecular target: Nuclear receptor subfamily 1 group I member 2 (Homo sapiens) (UniProt O75469); assay: Human pregnane X receptor (PXR) activation by small molecules, qHTS assay (AID 1346985); further: nearly all actives have a fitted effect of over 40% in size
Procedure, shortened: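 DPX-2 cells (HepG2 co-transfected with a PXR response element and a CYP3A4-promoter luciferase construct) were seeded at 2,000 per well, rested 5 hr at 37C, then exposed to DMSO-dissolved compounds for 24 hr. Activation was read as luciferase luminescence.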
On the % scale 0 is the no-effect control and ±100 the full control effect.

Sequence of Progesterone receptor (Homo sapiens) (P06401 whole entry, looked up): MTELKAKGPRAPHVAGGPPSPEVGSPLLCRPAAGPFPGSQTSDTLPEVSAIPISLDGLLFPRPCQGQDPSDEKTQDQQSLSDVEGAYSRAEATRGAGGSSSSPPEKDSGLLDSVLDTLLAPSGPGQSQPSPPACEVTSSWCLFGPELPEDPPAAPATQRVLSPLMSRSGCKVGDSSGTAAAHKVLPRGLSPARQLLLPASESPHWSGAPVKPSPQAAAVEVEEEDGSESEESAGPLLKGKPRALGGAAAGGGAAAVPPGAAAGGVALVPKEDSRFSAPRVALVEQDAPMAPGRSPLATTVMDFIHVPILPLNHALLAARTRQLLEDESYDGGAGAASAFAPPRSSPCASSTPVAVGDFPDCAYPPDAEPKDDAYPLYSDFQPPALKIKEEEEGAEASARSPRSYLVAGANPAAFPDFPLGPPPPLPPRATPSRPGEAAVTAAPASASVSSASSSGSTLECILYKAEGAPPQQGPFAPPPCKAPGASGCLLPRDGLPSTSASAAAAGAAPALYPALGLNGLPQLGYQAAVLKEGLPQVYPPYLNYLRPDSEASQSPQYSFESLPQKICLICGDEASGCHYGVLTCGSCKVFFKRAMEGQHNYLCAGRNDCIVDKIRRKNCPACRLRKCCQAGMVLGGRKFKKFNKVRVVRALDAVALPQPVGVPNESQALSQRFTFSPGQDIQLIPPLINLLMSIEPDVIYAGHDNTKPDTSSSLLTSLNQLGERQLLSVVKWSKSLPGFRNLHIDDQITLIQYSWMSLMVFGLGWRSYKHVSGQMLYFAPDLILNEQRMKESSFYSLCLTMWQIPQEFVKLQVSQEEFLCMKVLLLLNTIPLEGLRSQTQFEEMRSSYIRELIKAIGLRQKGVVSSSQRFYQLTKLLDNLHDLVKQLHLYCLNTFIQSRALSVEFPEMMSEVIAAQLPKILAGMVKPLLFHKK
Sequence of Thyrotropin receptor (Homo sapiens) (P16473 whole entry, looked up): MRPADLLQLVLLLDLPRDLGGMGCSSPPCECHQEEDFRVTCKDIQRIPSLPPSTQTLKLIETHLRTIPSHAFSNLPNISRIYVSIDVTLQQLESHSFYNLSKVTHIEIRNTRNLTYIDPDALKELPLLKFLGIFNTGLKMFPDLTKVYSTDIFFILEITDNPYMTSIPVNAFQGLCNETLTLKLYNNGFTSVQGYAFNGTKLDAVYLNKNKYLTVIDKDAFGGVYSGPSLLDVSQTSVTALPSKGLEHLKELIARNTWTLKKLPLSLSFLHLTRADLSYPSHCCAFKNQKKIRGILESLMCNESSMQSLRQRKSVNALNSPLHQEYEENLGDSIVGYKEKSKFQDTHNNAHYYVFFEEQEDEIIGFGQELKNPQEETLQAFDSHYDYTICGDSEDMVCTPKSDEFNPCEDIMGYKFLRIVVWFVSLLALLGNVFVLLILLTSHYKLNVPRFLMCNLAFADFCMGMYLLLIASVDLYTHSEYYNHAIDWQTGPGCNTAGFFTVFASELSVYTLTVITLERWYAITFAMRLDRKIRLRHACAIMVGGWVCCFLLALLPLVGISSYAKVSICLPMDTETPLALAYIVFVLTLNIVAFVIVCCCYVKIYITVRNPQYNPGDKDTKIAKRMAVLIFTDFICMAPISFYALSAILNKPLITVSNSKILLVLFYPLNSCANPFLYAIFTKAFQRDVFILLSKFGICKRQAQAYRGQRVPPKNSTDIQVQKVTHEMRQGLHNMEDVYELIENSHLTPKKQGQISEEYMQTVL
Sequence of Nuclear receptor subfamily 1 group I member 2 (Homo sapiens) (O75469 whole entry, looked up): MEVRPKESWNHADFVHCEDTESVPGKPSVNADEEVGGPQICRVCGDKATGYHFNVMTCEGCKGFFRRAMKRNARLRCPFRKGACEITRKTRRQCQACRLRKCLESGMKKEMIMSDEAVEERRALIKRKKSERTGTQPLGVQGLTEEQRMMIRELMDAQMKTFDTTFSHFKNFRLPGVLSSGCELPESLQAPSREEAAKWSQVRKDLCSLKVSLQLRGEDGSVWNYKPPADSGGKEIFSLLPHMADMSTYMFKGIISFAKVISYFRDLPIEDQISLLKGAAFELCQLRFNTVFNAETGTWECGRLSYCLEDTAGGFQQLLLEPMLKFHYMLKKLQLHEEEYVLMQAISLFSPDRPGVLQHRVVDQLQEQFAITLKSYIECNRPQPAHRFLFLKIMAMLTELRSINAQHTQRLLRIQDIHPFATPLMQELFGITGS
Sequence of Nuclear receptor subfamily 1 group I member 2 (Rattus norvegicus) (Q9R1A7 whole entry, looked up): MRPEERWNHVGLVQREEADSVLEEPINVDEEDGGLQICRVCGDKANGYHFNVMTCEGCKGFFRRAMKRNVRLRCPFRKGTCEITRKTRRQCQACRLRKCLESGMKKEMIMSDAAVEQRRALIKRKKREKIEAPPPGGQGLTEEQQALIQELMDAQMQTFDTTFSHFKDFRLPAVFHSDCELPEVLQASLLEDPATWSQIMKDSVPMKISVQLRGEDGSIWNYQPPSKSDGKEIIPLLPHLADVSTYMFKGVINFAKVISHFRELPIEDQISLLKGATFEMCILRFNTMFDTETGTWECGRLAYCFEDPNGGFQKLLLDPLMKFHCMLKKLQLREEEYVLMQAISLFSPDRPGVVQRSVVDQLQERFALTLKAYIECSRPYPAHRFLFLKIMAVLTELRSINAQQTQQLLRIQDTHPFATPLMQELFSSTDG
Sequence of Thyrotropin-releasing hormone receptor (Homo sapiens) (P34981 whole entry, looked up): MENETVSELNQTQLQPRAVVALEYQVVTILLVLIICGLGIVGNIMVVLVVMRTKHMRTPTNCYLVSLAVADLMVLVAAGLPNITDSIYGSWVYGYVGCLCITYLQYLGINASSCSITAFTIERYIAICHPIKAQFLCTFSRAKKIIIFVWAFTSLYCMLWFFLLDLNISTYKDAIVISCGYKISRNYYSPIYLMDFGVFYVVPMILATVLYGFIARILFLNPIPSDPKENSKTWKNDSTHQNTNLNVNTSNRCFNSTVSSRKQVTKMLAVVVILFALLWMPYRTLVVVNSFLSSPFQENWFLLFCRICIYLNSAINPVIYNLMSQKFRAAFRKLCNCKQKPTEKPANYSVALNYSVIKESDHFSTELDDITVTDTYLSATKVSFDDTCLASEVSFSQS

C=CCSCC1Nc2cc(Cl)c(S(N)(=O)=O)cc2S(=O)(=O)N1 (stereo not drawn)
inactive: Potency [1] | outcome [2] | Potency [3] | Potency [4] | Potency [5] | Potency [6] | outcome [7] | outcome [8] | outcome [9] | outcome [10] | outcome [11] | Potency [12] | outcome [13] | outcome [14] | outcome [15] | max activation [16] 0.305%

COc1nc(C)nc(N)n1
inactive: Potency [1] | outcome [2] | Potency [3] | Potency [4] | Potency [5] | Potency [6] | outcome [7] | outcome [8] | outcome [9] | outcome [10] | outcome [11] | Potency [12] | outcome [13] | outcome [14] | outcome [15] | Potency [17]

CN(C)CCn1nnnc1SCC1=C(C(=O)O)N2C(=O)[C@@H](NC(=O)Cc3csc(N)n3)[C@H]2SC1
inactive: Potency [1] | outcome [2] | Potency [3] | Potency [4] | Potency [5] | Potency [6] | outcome [7] | outcome [8] | outcome [9] | outcome [10] | outcome [11] | outcome [13] | Potency [18] | outcome [14] | outcome [15] | Potency [17] | max activation [16] 14.1% | Potency [19] | Potency [20]

Cc1ccccc1Br
inactive: Potency [1] | outcome [2] | Potency [3] | Potency [4] | Potency [5] | Potency [6] | outcome [7] | outcome [8] | outcome [9] | outcome [10] | outcome [11] | Potency [12] | outcome [13] | outcome [14] | Potency [17]

CC/C=C\C#N
inactive: Potency [1] | outcome [2] | Potency [3] | Potency [4] | Potency [5] | Potency [6] | outcome [7] | outcome [8] | outcome [9] | outcome [10] | outcome [11] | Potency [12] | outcome [13] | outcome [14] | Potency [17]

CN(C)C(=O)Nc1ccccc1
inactive: Potency [1] | outcome [2] | Potency [3] | Potency [4] | Potency [5] | Potency [6] | outcome [7] | outcome [8] | outcome [9] | outcome [10] | outcome [11] | Potency [12] | outcome [13] | outcome [14] | outcome [15] | Potency [17]

CC(C)CCCC(C)NCCC(C)C (stereo not drawn)
inactive: Potency [1] | outcome [2] | Potency [3] | Potency [4] | Potency [5] | Potency [6] | outcome [7] | outcome [8] | outcome [9] | outcome [10] | outcome [11] | Potency [12] | outcome [13] | outcome [14] | outcome [15] | Potency [17]

CC(C)COC(=O)c1ccccc1O
inactive: Potency [1] | outcome [2] | Potency [3] | Potency [4] | Potency [5] | Potency [6] | outcome [7] | outcome [8] | outcome [9] | outcome [11] | Potency [12] | outcome [13] | Potency [18] | outcome [14] | outcome [15] | Potency [17]

NCC[C@H](O)C(=O)N[C@@H]1C[C@H](N)[C@@H](O[C@H]2O[C@H](CN)[C@@H](O)[C@H](O)[C@H]2O)[C@H](O)[C@H]1O[C@H]1O[C@H](CO)[C@@H](O)[C@H](N)[C@H]1O
inactive: activity change, negative = inhibition [1] 0.0742% [at 0.349 µM] | activity change, negative = cytotoxicity [2] 0.765% [at 0.349 µM] | activation [3] 0.26% [at 0.349 µM] | activity change, negative = inhibition [4] 2.43% [at 0.348 µM] | activity change, negative = cytotoxicity [5] 0.454% [at 0.348 µM] | activity change, negative = cytotoxicity [6] 8.45% [at 0.349 µM] | viability change, negative = cytotoxic [7] -7.43% [at 0.29 µM] | activity change, negative = cytotoxicity [8] -7.72% [at 0.29 µM] | activation [9] 5.03% [at 0.29 µM] | activation [11] -0.0262% [at 0.218 µM] | activity change, negative = cytotoxicity [12] -0.464% [at 0.349 µM] | caspase activation [13] -1.92% [at 0.349 µM] | activity change, negative = cytotoxicity [18] -5.52% [at 0.349 µM] | caspase-3/7 activation [14] -0.155% [at 0.349 µM] | activity change, negative = cytotoxicity [15] -0.33% [at 0.349 µM] | activation [17] -0.318% [at 0.349 µM] | max activation [16] -10.2% | Potency [19] | Potency [20]

CN(C)N=Nc1ccccc1
inactive: Potency [1] | outcome [2] | Potency [3] | Potency [4] | Potency [5] | Potency [6] | outcome [7] | outcome [8] | outcome [9] | outcome [10] | outcome [11] | Potency [12] | outcome [13] | outcome [14] | Potency [17]

CO[Si](OC)(OC)OC
inactive: Potency [1] | outcome [2] | Potency [3] | Potency [4] | Potency [5] | Potency [6] | outcome [7] | outcome [8] | outcome [9] | outcome [10] | outcome [11] | Potency [12] | outcome [13] | outcome [14] | outcome [15] | Potency [17]

Nc1ncnc2c1ncn2Cc1c(F)cccc1Cl
inactive: Potency [1] | outcome [2] | Potency [3] | Potency [4] | Potency [5] | Potency [6] | outcome [7] | outcome [8] | outcome [9] | outcome [11] | Potency [12] | outcome [13] | Potency [18] | outcome [14]
